{"source": "the antibiotic and cytotoxicity screens of Wong et al. (2023)", "note": "The whole screen tested about 39,000 compounds, of which about 3,300 (8.5%) were called active. The entries come from a sample that favours actives as a whole.", "data": [{"system": "HepG2", "test": "cytotoxicity call (relative viability < 0.9)", "settings": "10 µM", "values": [{"smiles": "O=C(C[C@H]1CC[C@@H]2[C@H](COC[C@H](O)CN2C(=O)c2cccnc2)O1)NCc1ccc(-c2ccccc2)cc1", "cytotoxicity call": "inactive"}, {"smiles": "Cc1noc(C)c1S(=O)(=O)Nc1cccc2c1O[C@H](CN(C)Cc1ccc(C(=O)O)cc1)[C@H](C)CN([C@H](C)CO)C2=O", "cytotoxicity call": "active"}, {"smiles": "C[C@H]1CCCCO[C@H](CN(C)C(=O)C2CCCCC2)[C@@H](C)CN([C@@H](C)CO)C(=O)c2cc(NC(=O)CCC(F)(F)F)ccc2O1", "cytotoxicity call": "inactive"}, {"smiles": "C[C@@H]1CN([C@H](C)CO)C(=O)c2cc(NC(=O)Nc3ccccc3)ccc2O[C@@H]1CN(C)Cc1ccc(Oc2ccccc2)cc1", "cytotoxicity call": "active"}, {"smiles": "COc1ccc(NC(=O)N(C)C[C@@H]2OCc3ccccc3-c3c(n(C)c4ccccc34)C(=O)N([C@@H](C)CO)C[C@@H]2C)cc1", "cytotoxicity call": "inactive"}, {"smiles": "O=C(C[C@@H]1CC[C@H]2[C@@H](COC[C@H](O)CN2C(=O)c2ccc3c(c2)OCO3)O1)NCCN1CCCCC1", "cytotoxicity call": "inactive"}, {"smiles": "C[C@@H]1CN([C@H](C)CO)C(=O)c2cc(NC(=O)Nc3ccc(F)cc3)ccc2O[C@@H](C)CCCCO[C@@H]1CN(C)Cc1ccc(Cl)c(Cl)c1", "cytotoxicity call": "inactive"}, {"smiles": "C[C@@H]1CCCCO[C@@H](CN(C)C(=O)C2CCCCC2)[C@H](C)CN([C@@H](C)CO)C(=O)c2cc(NC(=O)NC3CCCCC3)ccc2O1", "cytotoxicity call": "inactive"}, {"smiles": "COc1ccc(CN(C)C[C@H]2Oc3ccc(NC(=O)CCCCCC(=O)Nc4ccccc4N)cc3CC(=O)N([C@@H](C)CO)C[C@H]2C)cc1", "cytotoxicity call": "active"}, {"smiles": "CCOC(=O)CCCCCC(=O)Nc1ccc2c(c1)C(=O)N([C@H](C)CO)C[C@@H](C)[C@@H](CN(C)S(=O)(=O)c1ccc(C)cc1)OCCCC[C@H](C)O2", "cytotoxicity call": "inactive"}, {"smiles": "C[C@@H]1CCCCO[C@H](CN(C)C(=O)C2CCCCC2)[C@@H](C)CN([C@H](C)CO)C(=O)c2cc(NC(=O)Nc3ccc(F)cc3)ccc2O1", "cytotoxicity call": "inactive"}, {"smiles": "C[C@@H]1CN([C@@H](C)CO)S(=O)(=O)c2ccc(C#Cc3ccccc3F)cc2O[C@H]1CN(C)C(=O)Cc1cccnc1", "cytotoxicity call": "inactive"}, {"smiles": "CCN(CC)CCNc1ccc(COc2cccc(/C=C(C)/C=C/C(=O)NO)c2)c2sc3ccccc3c(=O)c12", "cytotoxicity call": "inactive"}, {"smiles": "C[C@@H]1CCCCO[C@H](CN(C)C(=O)c2ccncc2)[C@@H](C)CN([C@H](C)CO)C(=O)c2cc(NC(=O)C3CCCCC3)ccc2O1", "cytotoxicity call": "inactive"}, {"smiles": "CN(C)CCCCCCNC(=O)[C@@H]1C[C@@H]2C(=O)N[C@@H](CCCC[N+](C)(C)C)C(=O)N2[C@@H]1c1cccc(OCCO)c1", "cytotoxicity call": "inactive"}, {"smiles": "C[C@H](CO)N1C[C@H](C)[C@H](CN(C)Cc2ccc(C(=O)Nc3ccccc3N)cc2)Oc2c(NC(=O)NC3CCCCC3)cccc2C1=O", "cytotoxicity call": "active"}, {"smiles": "COc1ccc(S(=O)(=O)Nc2ccc3c(c2)C(=O)N([C@H](C)CO)C[C@@H](C)[C@@H](CN(C)Cc2ccc4c(c2)OCO4)OCCCC[C@@H](C)O3)cc1", "cytotoxicity call": "inactive"}, {"smiles": "C[C@@H]1CN([C@H](C)CO)C(=O)c2cccc(NC(=O)Nc3ccc(C(F)(F)F)cc3)c2O[C@@H]1CN(C)Cc1ccc(Cl)c(Cl)c1", "cytotoxicity call": "active"}, {"smiles": "COc1ccc(NC(=O)Nc2ccc3c(c2)C(=O)N([C@H](C)CO)C[C@H](C)[C@@H](CN(C)S(=O)(=O)c2cccs2)OCCCC[C@H](C)O3)cc1", "cytotoxicity call": "inactive"}, {"smiles": "Cc1noc(C)c1S(=O)(=O)N(C)C[C@@H]1OCCCC[C@H](C)Oc2ccc(NC(=O)Nc3ccc(C(F)(F)F)cc3)cc2C(=O)N([C@H](C)CO)C[C@H]1C", "cytotoxicity call": "inactive"}, {"smiles": "C[C@H]1CN([C@@H](C)CO)C(=O)c2cccc(NC(=O)Nc3ccc4c(c3)OCO4)c2O[C@@H]1CN(C)Cc1ccc(Cl)c(Cl)c1", "cytotoxicity call": "inactive"}, {"smiles": "CC(C)CCN1CCn2c(CO)nnc2C1", "cytotoxicity call": "inactive"}, {"smiles": "C[C@@H]1CCCCO[C@H](CN(C)S(=O)(=O)c2ccccc2)[C@@H](C)CN([C@@H](C)CO)C(=O)c2cc(NC(=O)Nc3ccc(F)cc3)ccc2O1", "cytotoxicity call": "inactive"}, {"smiles": "COc1ccc(S(=O)(=O)Nc2ccc3c(c2)CC(=O)N([C@@H](C)CO)C[C@H](C)[C@H](CN(C)S(=O)(=O)c2cccs2)O3)cc1", "cytotoxicity call": "inactive"}, {"smiles": "C[C@H]1CN([C@@H](C)CO)C(=O)c2cc(C#Cc3ccccc3F)cnc2O[C@@H]1CN(C)C(=O)c1ccc2c(c1)OCO2", "cytotoxicity call": "inactive"}, {"smiles": "COc1ccccc1C(=O)Nc1ccc2c(c1)C(=O)N(C)[C@H]1CC[C@@H](CC(=O)NCCc3ccncc3)O[C@H]1CO2", "cytotoxicity call": "inactive"}, {"smiles": "Cc1ccc(S(=O)(=O)N2C[C@@H](O)COC[C@@H]3O[C@H](CC(=O)NCc4ccc(Cl)c(Cl)c4)CC[C@H]32)cc1", "cytotoxicity call": "inactive"}, {"smiles": "COc1ccc([Si](C)(C)[C@H]2[C@H](CCO)O[C@@]3(C(=O)N(Cc4cccc(N5C(=O)c6cccc7cccc5c67)c4)c4ccccc43)[C@@H]2C)cc1", "cytotoxicity call": "active"}, {"smiles": "C[C@@H]1CN([C@@H](C)CO)C(=O)c2cc(NC(=O)Nc3cccc4ccccc34)ccc2O[C@H]1CN(C)Cc1ccncc1", "cytotoxicity call": "inactive"}, {"smiles": "Cc1ccc(S(=O)(=O)N2CCNCC2)cc1", "cytotoxicity call": "inactive"}, {"smiles": "COc1ccc(NC(=O)Nc2ccc3c(c2)C(=O)N([C@H](C)CO)C[C@@H](C)[C@@H](CN(C)Cc2ccc(C(F)(F)F)cc2)OCCCC[C@@H](C)O3)cc1", "cytotoxicity call": "active"}, {"smiles": "C[C@H]1CCCCO[C@H](CN(C)S(C)(=O)=O)[C@@H](C)CN([C@@H](C)CO)C(=O)c2cc(NS(=O)(=O)c3cn(C)cn3)ccc2O1", "cytotoxicity call": "inactive"}, {"smiles": "C[C@@H]1CN([C@H](C)CO)C(=O)Cc2cc(NC(=O)C3CC3)ccc2O[C@H]1CN(C)C(=O)Nc1ccc2c(c1)OCO2", "cytotoxicity call": "inactive"}, {"smiles": "C[C@@H]1CCCCO[C@H](CN(C)C(=O)Nc2ccc(F)cc2)[C@@H](C)CN([C@@H](C)CO)C(=O)c2cc(NC(=O)Nc3ccc(C(F)(F)F)cc3)ccc2O1", "cytotoxicity call": "inactive"}, {"smiles": "C[C@@H]1CN([C@@H](C)CO)C(=O)CCCn2cc(nn2)CO[C@H]1CN(C)C(=O)Nc1ccc(N2CCCCC2)cc1", "cytotoxicity call": "inactive"}, {"smiles": "COc1ccc(S(=O)(=O)Nc2ccc3c(c2)C(=O)N([C@H](C)CO)C[C@@H](C)[C@@H](CN(C)S(=O)(=O)c2ccc(C)cc2)O3)cc1", "cytotoxicity call": "inactive"}, {"smiles": "C[C@@H]1CCCCO[C@@H](CN(C)S(=O)(=O)c2ccc(Cl)cc2)[C@H](C)CN([C@H](C)CO)C(=O)c2cc(NC(=O)Nc3ccc(F)cc3)ccc2O1", "cytotoxicity call": "active"}, {"smiles": "C[C@@H]1CCCCO[C@@H](CN(C)S(C)(=O)=O)[C@H](C)CN([C@@H](C)CO)C(=O)c2cc(NS(=O)(=O)c3ccccc3)ccc2O1", "cytotoxicity call": "inactive"}, {"smiles": "COc1ccc(S(=O)(=O)N(C)C[C@@H]2OCCCC[C@H](C)Oc3ccc(NS(=O)(=O)c4cn(C)cn4)cc3C(=O)N([C@H](C)CO)C[C@@H]2C)cc1", "cytotoxicity call": "inactive"}, {"smiles": "C[C@@H]1CN([C@@H](C)CO)C(=O)c2cccc(NC(=O)Nc3ccccc3)c2O[C@H]1CN(C)S(C)(=O)=O", "cytotoxicity call": "inactive"}, {"smiles": "C[C@@H]1O[C@@H](O[C@@H]2[C@@H](O)[C@H](C)O[C@@H](OC[C@H]3O[C@@H](Oc4c(-c5ccc(O)c(O)c5)oc5cc(O)cc(O)c5c4=O)[C@@H](O)[C@@H](O)[C@@H]3O)[C@@H]2O)[C@H](O)[C@H](O)[C@H]1O", "cytotoxicity call": "inactive"}, {"smiles": "C[C@@H]1CN([C@H](C)CO)C(=O)Cc2cc(NC(=O)CCCCCC(=O)Nc3ccccc3N)ccc2O[C@@H]1CN(C)Cc1ccccc1", "cytotoxicity call": "inactive"}, {"smiles": "C[C@H]1CN([C@@H](C)CO)C(=O)c2cc(NC(=O)Nc3cccc4ccccc34)ccc2O[C@H]1CN(C)Cc1ccc(C(=O)O)cc1", "cytotoxicity call": "inactive"}]}]}
